Only a selection was taken, and hits are over-represented in it overall.
VDR inh = inhibitors of human vitamin D receptor; P11473; VDR-SRC2-3 peptide fluorescence polarization, 2 h; Potency, µM, for the others: max response, negative = inhibition, hits mostly inhibitors; hit rate 0.93% among 400,000; note: % is set by controls: 0 for no effect and ±100 for the full control effect
Target sequence (P11473 whole entry, looked up): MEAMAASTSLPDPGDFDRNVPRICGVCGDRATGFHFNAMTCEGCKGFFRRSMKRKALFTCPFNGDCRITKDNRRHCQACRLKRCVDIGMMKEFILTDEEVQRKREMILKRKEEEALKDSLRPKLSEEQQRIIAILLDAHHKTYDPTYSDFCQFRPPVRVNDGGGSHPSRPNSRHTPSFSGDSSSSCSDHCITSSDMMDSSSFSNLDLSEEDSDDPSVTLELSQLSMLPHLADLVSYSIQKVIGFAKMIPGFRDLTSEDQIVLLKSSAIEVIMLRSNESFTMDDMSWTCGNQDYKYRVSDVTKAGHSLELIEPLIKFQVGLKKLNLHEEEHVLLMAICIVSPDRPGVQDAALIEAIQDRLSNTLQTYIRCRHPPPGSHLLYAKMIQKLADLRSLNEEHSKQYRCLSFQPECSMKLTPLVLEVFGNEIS
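FP read-out; VDR + SRC2-3 coactivator peptide; 23 nl compound by pintool; 2 h RT incubation; reagents held at 4 deg C, protected from light.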
GRP78 ERSR act = inducers of ER stress response in human glioma cells | U87-MG GRP78 promoter luciferase reporter, 16 h | Potency, µM, for the others: at the highest dose activation, hits mostly activators | hit rate 0.02% among 420,000; note: series mostly up to about 76 µM; % of control where 0% means no effect; nearly all actives have a fitted effect of over 35% in size
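Stably transfected U87-MG glioma cells carrying a GRP78-based luciferase sensor; 16 h compound incubation. Luminescence end-point read 10 min after Bright-Glo addition at room temperature.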
ALOX12 inh = ALOX12 (human) lipoxygenase inhibition. P18054. purified 12hLO, xylenol orange hydroperoxide absorbance. Potency, µM (doses to about 108 µM), for the others: at the highest dose activity change, negative = inhibition, actives largely listed as inhibitors. hit rate 1.1% among 580,000. AID 1671190; note: % is set by controls: 0 for no effect and ±100 for the full control effect
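Purified human 12hLO at 150 nM in 25 mM Hepes, 0.01% Triton X-100, pH 7.0, preincubated 15 min at room temperature with compound. Reaction started with 40 uM arachidonic acid, 30 min at room temperature. Hydroperoxide measured by Fe-xylenol orange, 573/405 nm absorbance ratio.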
Sfp inh = inhibitors of Bacillus subtilis Sfp phosphopantetheinyl transferase; AID 1490; hit rate 3.5% among 310,000; Q9F4F7; Biochemical Sfp PPTase activity, qHTS; Potency, µM, without a hit: largest response in the series, negative = inhibition, usual class: inhibitors;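 note: the enzyme is Sfp with the accession as filed and its product quenches rhodamine fluorescence; 0% = enzyme reaction without inhibitor and -100% = no enzyme wells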
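Reaction rates are the 30-min fluorescence difference (ex 525, em 598 nm) in wells containing 15 nM Sfp, 5 uM rhodamine-CoA and 12.5 uM BHQ-2-YbbR at pH 7.6 with 10 mM MgCl2.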
G9a inh = blocks human histone lysine methyltransferase G9a | G9a H3K9 monomethylation, AlphaScreen, 2 h | Potency, µM (highest dose often 102 µM), for inactives: at the top dose activity, negative = inhibition, hits mostly inhibitors | Q96KQ7 | AID 504332 | hit rate 8.8% among 350,000; note: % is set by controls: 0 for no effect and ±100 for the full control effect; nearly all actives have a fitted effect of over 75% in size
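Enzyme 20 nM + cpd, 15 min RT; add b-H3K9 pep 500 nM / SAM 20 uM; 2 h RT; anti-H3K9me1 Ab 0.5 ug/mL + SA donor / anti-rabbit acceptor beads 20 ug/mL each, 10 min; AlphaScreen read.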
* = called active by the depositor; ? = inconclusive; · = no result shown; ! = not confirmed by another sample; [ ] = remark or other dose. Calls come from the whole dose curve; as a rule, active = well fitted curve in the direction sought with a large enough effect; inconclusive = small, poorly fitted or top-dose-only effect, or another doubt; inactive = no such curve, though single readings can be large; an effect the other way counts as inactive or inconclusive. Potency is the fitted concentration of half-maximal effect.

SMILES	VDR inh	GRP78 ERSR act	ALOX12 inh	Sfp inh	G9a inh
CC1=C(C(=O)O)N2C(=O)C(NC(=O)c3nn(C)c(C)c3Cl)C2SC1 (configuration not stated)	-16%	1%	?	11µM*	8.9µM*
CCOC(=O)c1c(NC(=O)CN(CC)CC)sc2c1CCC2	-13%	-2%	17%	2%	43%
O=C(CCC1CCCC1)Nc1cccc2ncccc12	·	·	7%	·	·
COc1ccc(NC(=O)CN2CCN(Cc3ccc4c(c3)OCO4)CC2)cc1OC	-6%	7%	?	56µM*	?
CCCCCC1CCC(c2ccc(C(=O)CCN(C)C)cc2)CC1 (configuration not stated)	·	·	7.9µM*	·	·
CN1CCC2(CC1)Oc1ccccc1C1CC(c3ccc4c(c3)OCCO4)=NN12 (configuration not stated)	·	·	-51%	·	·
Cn1c(SCn2nnc3ccccc3c2=O)nc2ccccc2c1=O	·	·	·	4%	50µM*
N#CC1=C(N)C(C#N)(C#N)C2(CCC3(CC2)OCCO3)C2CC3(CC=C12)OCCO3 (configuration not stated)	18%	-3%	-6%	3%	-2%[59 µM]
CCc1nnc(NS(=O)(=O)c2ccc(NC(=S)NC(=O)c3ccncc3)cc2)s1	-14%	-2%	?	-3%	50µM*
O=C(C1=C[C@@H]2[C@H]3C(=O)N(c4cccc(Cl)c4)C(=O)[C@H]3[C@@H](C(=O)c3ccc(Cl)cc3)N2C=C1)c1ccccc1	32%	-3%	·	-3%	3.2µM*
CCN(CC)S(=O)(=O)c1cccc(NC(=O)c2ccc(C#N)cc2)c1	-1%	-6%	-20%	4%	20µM*
CCOc1nc(SC(C(C)=O)C(=O)Nc2ccccc2)nc(N(C)C)n1 (configuration not stated)	13%	6%	86%	-10%	13µM*
C/C(CC(C)(C)c1ccccc1)=N\NS(=O)(=O)c1ccccc1	?	-1%	-10%	9%	25µM*
COc1ccc(N(C(=O)Cn2nnc3ccccc32)C(C(=O)NCc2ccco2)c2ccc(C)o2)cc1 (configuration not stated)	9%	3%	31%	-6%	50µM*
COC(=O)c1ccc(CSc2nc3scc(-c4cccs4)c3c(=O)[nH]2)o1	3%	-2%	0%	56µM*	?
CCc1nnc(NS(=O)(=O)c2ccc(NC(=S)NC(=O)/C=C/c3ccc(F)cc3)cc2)s1	?	-5%	10µM*	11%	89µM*
CCOc1cc(C(=O)Nn2cnnc2)cc(OCC)c1OCC	-10%	-1%	10%	10%	-3%
Cc1ccccc1NC(=S)N(Cc1ccco1)C(C)c1ccccn1 (configuration not stated)	-1%	-1%	4%	79µM*	0%
CCc1cccc(CC)c1NC(=S)NCCc1c(C)[nH]c2ccccc12	10%	-3%	?	14%	45µM*
O=C(Nc1ccc2oc(-c3cccnc3)nc2c1)c1ccccc1I	·	·	32%	·	·
Cc1ccc(CNC(=O)Cc2nc(-c3cccs3)oc2C)cc1	·	·	11%	·	·
CCOC(=S)N/C(=N\S(=O)(=O)c1ccccc1)c1ccccc1	-29%	-4%	?	18µM*	10µM*
COc1ccc(CCNC(=O)CN(c2cc(Cl)ccc2C)S(=O)(=O)c2ccccc2)cc1	·	·	17%	·	·
Cn1c(SCC(=O)c2ccc3c(c2)Cc2ccccc2-3)nnc1-c1ccccc1	-17%	-3%	0%	79µM*	35µM*
CN=C(NC)c1ccc([N+](=O)[O-])cc1	·	·	-35%	·	·
SMILES	VDR inh	GRP78 ERSR act	ALOX12 inh	Sfp inh	G9a inh
COc1cc(/C=C/c2ccc3cccc([N+](=O)[O-])c3n2)ccc1OCC(=O)O	4%	2%	-26%	2%	40µM*
C=CCNC(=O)C1CCN(Cc2ccc(Cl)cc2)CC1	·	·	-2%	·	·
CN(C)C(=O)c1cnc(Sc2ncc(C(F)(F)F)cc2Cl)n1C	13%	1%	0%	-2%	56µM*
CC(=O)C1=C(O)C(=O)N(c2ccc(S(N)(=O)=O)cc2)C1c1cccc([N+](=O)[O-])c1 (configuration not stated)	-15%	-2%	-8%	-4%	50µM*
C/C(Cn1cnc([N+](=O)[O-])n1)=N\NC(=O)c1ccc(F)cc1	1%	0%	?	10%	20µM*
Cc1nn(C(C)C)c(C)c1NC(=O)c1cc2sccc2n1C	·	·	0%	·	·
CCOc1ccccc1NCN1C(=O)c2ccccc2C1=O	·	-2%	?	·	·
Cc1c(C(=O)OC(C)C)sc(N)c1C#N	·	·	11%	·	·
Cc1cc(C)n2c(SCC(=O)N(CC(C)C)c3c(N)n(CC(C)C)c(=O)[nH]c3=O)nnc2n1	-23%	0%	-29%	?	18µM*
CC(C)c1ccc(C2NC(C(=O)O)CS2)cc1 (configuration not stated)	6%	-2%	?	50µM*	-13%[12.7 µM]
CC1=NN(c2ccccc2)C(=O)/C1=C\c1ccc(Oc2ccc([N+](=O)[O-])cc2[N+](=O)[O-])cc1	?	1%	-2%	-6%	45µM*
O=C(CCc1c[nH]c2ccccc12)NCC#Cc1cccc(C(F)(F)F)c1	·	·	-25%	·	·
O=C(Nc1ccc(Cl)cc1)c1cccc(N2C(=O)C3C4CCC(C4)C3C2=O)c1 (configuration not stated)	8%	2%	-2%	6%	-6%[59 µM]
Cc1ccc(C(=O)/C=C/c2ccc(-c3cccc(Cl)c3Cl)o2)cc1	·	·	14µM*	·	·
COCCN1CCc2c(C)nc3c(-c4ccc(OC)c(OC)c4)cnn3c21	0%	1%	0%	0%	79µM*
CC(C)c1nc2c(c(-c3ccc(O)cc3)n1)CCN(Cc1cccc3ccccc13)CC2	·	·	0%	·	·
Cc1noc(C)c1S(=O)(=O)N(C)C(C)c1cc2ccccc2o1 (configuration not stated)	·	·	-3%	·	·
CC(=O)C1=C(O)C(=O)N(c2ccc(Br)cn2)C1c1ccccc1F (configuration not stated)	-4%	-6%	?	12%	?
CS(=O)(=O)Nc1cccc(-c2ccc3ncnc(N4CCOCC4)c3c2)c1	45µM*	-1%	-4%	18%	7%[0.501 µM]
COc1ccc(OC)c(Nc2nc(-c3c(C)nc4ncccn34)cs2)c1	0%	-1%	?	?	28µM*
CN(C)c1ccc(CC2C(=O)Nc3ccccc32)cc1 (configuration not stated)	-13%	7%	100%	45µM*	3.2µM*
Cc1nc(-c2cccc(S(=O)(=O)N3CCCCCC3)c2)cs1	-7%	-4%	4%	4%	8%[59 µM]
CCCCN(C)CCNC(=O)c1cc(-c2cccnc2)nc2ccc(S(=O)(=O)N3CCC(C)CC3)cc12	?	-3%	?	3%	50µM*
CN(Cc1ccco1)c1ncnc2ccc(-c3ccoc3)cc12	50µM*!	-1%	1%	-20%	-29%[12.7 µM]
CC(C)c1ccc(/C=C2\SC(=S)N(CCC(=O)NCCCn3ccnc3)C2=O)cc1	4%	-6%	-22%	-1%	·
Cc1cccc(-c2nc3c(c(SCC(=O)N4CCOCC4)n2)Cc2c(CO)cnc(C)c2O3)c1	-10%	-6%	·	-6%	45µM*
COc1cc(C)c(NC(=S)NCCCN2CCOCC2)cc1OC	-23%	1%	-7%	-25%	35µM*
CC(C)c1ccccc1NC(=O)COC(=O)c1c2c(nc3ccccc13)CCN(Cc1ccccc1)C2	-2%	1%	-5%	-7%	5%[59 µM]
Cc1ccc(CNC(=O)CN2NS(=O)(=O)c3ccccc3C2=O)cc1	·	-4%	20µM*	·	·
